# Measured values as given in PubChem BioAssay (NCI).
# Compounds without any hit were thinned out: in the full panel of roughly 83,000, 20% have a hit.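 Negative percent growth values reflect cell death: -40 means 40% of the cells present at the start died, and -100 means all died.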 Active and inactive are the calls of the source.
# Test system: T-47D breast
# Experiment: NCI-60 one-dose screen, 48 h (100 = growth as untreated, 0 = no growth, -100 = all killed)
# Conditions: 10 µM unless noted
# Procedure: Growth inhibition of the T-47D human tumor cell line is measured as a screen for anti-cancer activity. Cells are grown in 96 well plates and exposed to the test compound for 48 hours. Compounds are tested at a single concentration, which is 10^-5 M for most compounds. The reported endpoint is percent growth (GI% or GIPRCNT), where numbers from 0 - 100% represent growth inhibition, and numbers from -100% - 0 represent cell death. For example, a value of 40 represents 60% growth inhibition. A value of 0 means no net growth occurred over the course of the experiment. A value of -40 indicates 40% of cells at the beginning of the experiment died by the end of the experiment. A value of -100 means all cells are dead at the end of the experiment.
# NCI-60 Human Tumor Cell Lines Screen was performed using the standard one-dose NCI protocol, which is described in more detail at https://dtp.cancer.gov/discovery_development/nci-60/default.htm.
# Compounds with GIPRCNT values below 10 were considered active. Activity score was based on GIPRCNT using the following formula: […]
# Score is 0 for GIPRCNT values of 100 or above, 50 for GIPRCNT values of 0, and 100 for GIPRCNT values of -100.
row,SMILES,growth
1,CCCCCc1ccc(C)cc1OC(=O)CCl,102% (inactive)
2,CN(C[C@@H]1COCCO1)S(=O)(=O)Nc1ccc2ccc3ncc(-c4cnn(C)c4)cc3c(=O)c2c1,15.9% (inactive)
3,CCc1ccc(C2=C(O)C(=O)C(c3ccc(CC)cc3)=C(O)C2=O)cc1,7.67% (active)
4,Clc1ccc2c(NCCNc3nc(N4CCCC4)nc4ccccc34)ccnc2c1,-14% (active)
5,CC(=Nc1ccccc1)C1=C(O)C(Cc2ccc(O)cc2)NC1=O (stereo not given),67.4% (inactive)
6,CCOc1cccc(/C=N/NC(=O)c2ccccc2Nc2ccnc(C(F)(F)F)c2)c1O,16.5% (inactive)
7,NN1C(=O)CSC1=S,104% (inactive)
8,COc1cc2nccc(Oc3ccc(NC(=O)Nc4cc(C)on4)c(Cl)c3)c2cc1OC,-1.14% (active)
9,CN(c1ncccc1CNc1nc(Nc2ccc3c(c2)CC(=O)N3)ncc1C(F)(F)F)S(C)(=O)=O,-2.8% (active)
10,O=C(Cc1ccc(/C=C/C(=O)c2ncc[nH]2)cc1)Nc1ccc(S(F)(F)(F)(F)F)cc1,57.6% (inactive)
11,COc1cc(OC)c(C(=O)/C=C/c2cc3c(cc2OCc2ccccc2)OC(C)(C)CC3)cc1CC=C(C)C,42.3% (inactive)
12,Cc1c(N)ccc(-c2ccc(N)c(C)c2S(=O)(=O)O)c1S(=O)(=O)O,106% (inactive)
13,COc1cc2ncnc(Nc3ccc(F)c(Cl)c3)c2cc1NC(=O)/C=C/CN1CCCCC1,-63% (active)
14,CN1CCN(c2nc(NCCNc3ccnc4cc(Cl)ccc34)c3ccccc3n2)CC1,0.35% (active)
15,C=CC(=O)N(C)[C@H]1C[C@H]2OC(C)(C1OC)n1c3ccccc3c3c4c(c5c6ccccc6n2c5c31)C(=O)NC4 (stereo not given in full),16.5% (inactive)
16,COc1cc(OC)c(/C=C/S(=O)(=O)Cc2ccc(OC)c(NCC(=O)O)c2)c(OC)c1,52.7% (inactive)
17,COc1cnc2c(c1)C(=O)c1c-2n(CCCN2CCC(N)CC2)c(=O)c2cc([N+](=O)[O-])ccc12,46.6% (inactive)
18,CCCCCCCC(=O)SCC/C=C/[C@@H]1CC(=O)NCc2nc(co2)C2=N[C@@](C)(CS2)C(=O)N[C@@H](C(C)C)C(=O)O1,-5.12% (active)
19,COc1cc2c(Oc3ccc4[nH]c(C)cc4c3F)ncnc2cc1OCCCN1CCCC1,82.5% (inactive)
20,CCCCN1C(=O)c2cccc3c(-c4ccc5c(c4)ncn5C4CCCCC4)ccc(c23)C1=O,81.9% (inactive)

row,SMILES,growth
1,C=CCCCOC1[C@H](OCc2ccccc2)C(OCc2ccccc2)C(OC)O[C@@H]1CNC(=O)c1cccc(I)c1 (stereo not given in full),33.4% (inactive)
2,COC(=O)[C@@H](C)CNS(=O)(=O)N(c1cc(C(F)(F)F)cc(C(F)(F)F)c1)C1CCN(Cc2ccc(F)cc2)CC1,31.1% (inactive)
3,CC1(O)CCC2CC3OC3(C)CCC3OC3(C)C(O)CC1C2(C)C (stereo not given),116% (inactive)
4,Cc1ncc(-c2ccnc(Nc3ccc(S(C)(=O)=O)cc3)n2)n1C(C)C,-12.3% (active)
5,O=C(c1ccc(F)c(F)c1Nc1ccc(I)cc1F)N1CC(O)([C@@H]2CCCCN2)C1,11.8% (inactive)
6,CCc1cc2c(cc1N1CCC(N3CCOCC3)CC1)C(C)(C)c1[nH]c3cc(C#N)ccc3c1C2=O,-26.7% (active)
7,COC(=O)CNC(=O)[C@@H](OC)[C@@H]1Cc2cc3cc(OC4CC(OC5CC(O)C(O)C(C)O5)C(O)C(C)O4)c(C)c(O)c3c(O)c2C(=O)[C@H]1OC1CC(OC2CC(OC3CC(C)(O)C(O)C(C)O3)C(O)C(C)O2)C(O)C(C)O1 (stereo not given in full),11.3% (inactive)
8,Fc1ccc(NCc2cn(-c3ccccc3)nc2-c2ccc(OCc3ccccc3)cc2)cc1Cl,79.8% (inactive)
9,CC(=O)Oc1ccccc1C(=O)N=C1[Se]CCN1C(=O)c1ccccc1OC(C)=O,-15.2% (active)
10,CS(=O)(=O)N1CCc2c(-c3cnc(N)nc3)nc(N3CCOCC3)nc21,-37.2% (active)
11,CN(C)CCOC(=O)Nc1nc2ccc(Sc3ccccc3)cc2[nH]1,22.6% (inactive)
12,O=C(Nc1ccc(N=Nc2ccccc2)cc1)c1cccc2ccccc12,66.3% (inactive)
13,COCCOc1cnc2ccn([C@H](C)c3nnc4c(F)cc(-c5cnn(C)c5)cn34)c(=O)c2c1,94.6% (inactive)
14,Cc1cc(NCC(=O)Nc2ccc(-c3nc4ccccc4s3)cc2)no1,80.3% (inactive)
15,COc1ccc(CCCc2c3[n+](cc4c(OC)c(OC)ccc24)CCc2cc4c(cc2-3)OCO4)cc1,15.6% (inactive)
16,Nc1nc(N)c2cc(CNc3ccc(C(=O)NC(CC(=O)O)C(=O)O)cc3)ccc2n1 (stereo not given),62.3% (inactive)
17,COc1ccc2c(c1)cn1c3ccc(O)cc3nc(N)c21,37.3% (inactive)
18,Cc1cc(-c2cc(OC(=O)c3ccccc3)ccc2Cl)cc2nnc(Nc3ccc(OCCN4CCCC4)cc3)nc12,91.8% (inactive)
19,C=CCn1c(=O)c2cnc(Nc3ccc(N4CCN(C)CC4)cc3)nc2n1-c1cccc(C(C)(C)O)n1,36.4% (inactive)
20,C=CC(=O)Nc1cc2c(Nc3ccc(F)c(Cl)c3)ncnc2cc1OCCCN1CCOCC1,-0.739% (active)
